This is part of a sample that, as a whole, favours compounds with a hit. Of some 79,000 tested, about 15% had one in any assay. Activity calls are given as the source filed them. No stated cut-off is given here; in the data, active means growth inhibition above about 70%; inactive means the rest.
What was measured:
[1] = NCI Yeast Anticancer Drug Screen. Data for the rad52 strain (AID 147);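 further: 0% = growth of vehicle-treated control cultures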; conditions: S. cerevisiae rad52 mutant growth inhibition, stronger effect = higher value
Outline: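 Here a repair-compromised yeast strain receives each compound; its growth is then quantified and normalised to vehicle-only controls.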

[2] = NCI Yeast Anticancer Drug Screen. Data for the wt1 strain (AID 149);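 further: 0% = growth of vehicle-treated wt1 cultures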; conditions: S. cerevisiae wt1 strain (SPY 50644) growth inhibition, stronger effect = higher value
Outline: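 Readout: yeast growth inhibition, normalised to vehicle controls, in the wt1 strain exposed to test compounds.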

[3] = NCI Yeast Anticancer Drug Screen. Data for the rad50EPP+ strain (AID 151);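 further: 0% = growth of vehicle-treated control cultures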; conditions: S. cerevisiae rad50 mutant strain, stronger effect = higher value
Outline: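 Read-out is yeast growth inhibition relative to vehicle; cells used were the rad50EPP+ strain.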

[4] = NCI Yeast Anticancer Drug Screen. Data for the mgt1 strain (AID 153); conditions: S. cerevisiae mgt1 mutant growth inhibition, stronger effect = higher value
Outline: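 Measured: inhibition of mgt1 yeast growth by compound, normalized to vehicle-treated cultures.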

[5] = NCI Yeast Anticancer Drug Screen. Data for the rad50 strain (AID 155);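 further: 0% = growth of vehicle-only cultures of the same strain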; conditions: S. cerevisiae rad50 strain growth inhibition, stronger effect = higher value
Outline: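 Compounds were tested on a yeast strain with an engineered DNA damage repair alteration; the reported value is growth inhibition normalised to vehicle treatment.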

[6] = NCI Yeast Anticancer Drug Screen. Data for the mec2-1 strain (AID 157); conditions: S. cerevisiae mec2-1 strain, stronger effect = higher value
Outline: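 Using mec2-1 yeast: add compound, measure growth, express inhibition versus vehicle-treated cultures.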

[7] = NCI Yeast Anticancer Drug Screen. Data for the rad14 strain (AID 159);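 further: 0% = growth of vehicle-treated control cultures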; conditions: S. cerevisiae rad14 strain growth inhibition, stronger effect = higher value
Outline: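 Compound-treated yeast with a defined DNA-repair lesion; growth inhibition normalised to vehicle-treated cultures.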

[8] = NCI Yeast Anticancer Drug Screen. Data for the sgs1 mgt1 strain (AID 161);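 further: 0% = growth of cultures given vehicle only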; conditions: S. cerevisiae sgs1 mgt1 strain, stronger effect = higher value
Outline: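 Growth of a repair-deficient yeast mutant was monitored after compound treatment and expressed as inhibition relative to vehicle-treated cultures.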

[9] = NCI Yeast Anticancer Drug Screen. Data for the CLN2oe strain (AID 163);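 further: 0% = growth of vehicle-only control cultures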; conditions: S. cerevisiae CLN2oe strain, stronger effect = higher value
Outline: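 Whole-cell yeast growth assay. A strain engineered for altered cell-cycle control received compound, and inhibition relative to vehicle-treated cultures was recorded.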

[10] = NCI Yeast Anticancer Drug Screen. Data for the cln2 rad14 strain (AID 165);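 further: 0% = growth equal to vehicle treated cultures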; conditions: S. cerevisiae cln2 rad14 strain, stronger effect = higher value
Outline: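 Yeast strain cln2 rad14, bearing defects in cell cycle control and DNA repair, serves as the test system; values reflect growth inhibition compared with vehicle.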

[11] = NCI Yeast Anticancer Drug Screen. Data for the bub3 strain (AID 167); conditions: S. cerevisiae bub3 mutant strain, stronger effect = higher value
Outline: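 Growth of a checkpoint-deficient yeast mutant is measured after compound exposure. Values represent inhibition relative to vehicle.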

[12] = NCI Yeast Anticancer Drug Screen. Data for the wt2 strain (AID 169);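 further: 0% = growth of vehicle-treated yeast cultures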; conditions: S. cerevisiae wt2 strain growth inhibition, stronger effect = higher value
Outline: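 Treated yeast vs. vehicle-treated yeast: growth inhibition determined.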

[13] = NCI Yeast Anticancer Drug Screen. Data for the mlh1 strain (AID 171);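 further: 0% = growth of vehicle-treated control cultures of the same strain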; conditions: S. cerevisiae mlh1 strain growth inhibition, stronger effect = higher value
Outline: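 A yeast strain with a defined genetic lesion serves as the test organism. Cultures receive compound or vehicle, and growth is measured.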

[14] = NCI Yeast Anticancer Drug Screen. Data for the sgs1 strain (AID 173);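 further: 0% = growth of vehicle-only control cultures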; conditions: S. cerevisiae sgs1 mutant, stronger effect = higher value
Outline: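 A genetically defined yeast mutant is incubated with the test compound, and its growth is compared to that of the same strain given vehicle.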

[15] = NCI Yeast Anticancer Drug Screen. Data for the mlh1 rad18 strain (AID 175); conditions: S. cerevisiae mlh1 rad18 strain growth inhibition, stronger effect = higher value
Outline: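 Steps: expose repair-defective yeast to compound; measure growth; express inhibition against vehicle-treated controls.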

[16] = NCI Yeast Anticancer Drug Screen. Data for the rad18 strain (AID 177); conditions: S. cerevisiae rad18 mutant growth inhibition, stronger effect = higher value
Outline: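 Measured value is growth inhibition of a yeast strain bearing a DNA repair alteration, referenced to vehicle-treated cells.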

[17] = at 5.0 µM (retest, dose inferred, filed as 0.5)
[18] = at 50.0 µM (retest, dose inferred, filed as 5.0)

Measured: growth inhibition

Cc1cc(C)c(S(=O)(=O)c2ccc(Cl)cc2)c(C)c1
active: [8]; at 50.0 µM 77.1% | [11]; at 50.0 µM 80.9%
inactive: [1]; at 1.2 µM -3% | [1]; at 3.7 µM -4% | [1]; at 11.0 µM -2% | [1]; at 33.0 µM 7% | [1]; at 100.0 µM 29% | [2]; at 1.2 µM -5% | [2]; at 3.7 µM -10% | [2]; at 11.0 µM -16% | [2]; at 33.0 µM -14% | [2]; at 100.0 µM -4% | [3]; at 1.2 µM -1% | [3]; at 3.7 µM 9% | [3]; at 11.0 µM 20% | [3]; at 33.0 µM 13% | [3]; at 100.0 µM 21% | [4]; at 1.2 µM -7% | [4]; at 3.7 µM -8% | [4]; at 11.0 µM -14% | [4]; at 33.0 µM -13% | [4]; at 100.0 µM -3% | [5]; at 1.2 µM 0% | [5]; at 3.7 µM 3% | [5]; [17] -7% | [5]; at 11.0 µM 6% | [5]; at 33.0 µM 8% | [5]; [18] 3% | [5]; at 50.0 µM 62.4% | [5]; at 100.0 µM 49% | [6]; at 1.2 µM -5% | [6]; at 3.7 µM -10% | [6]; [17] -5% | [6]; at 11.0 µM -16% | [6]; at 33.0 µM -16% | [6]; [18] 19% | [6]; at 50.0 µM 48% | [6]; at 100.0 µM 13% | [7]; at 1.2 µM -5% | [7]; at 3.7 µM -8% | [7]; at 11.0 µM -10% | [7]; at 33.0 µM -8% | [7]; at 100.0 µM 20% | [8]; [17] -3% | [8]; [18] 17% | [9]; at 1.2 µM -8% | [9]; at 3.7 µM -15% | [9]; at 11.0 µM -22% | [9]; at 33.0 µM -13% | [9]; at 100.0 µM -2% | [10]; [17] -9% | [10]; [18] -16% | [10]; at 50.0 µM -10.4% | [11]; at 1.2 µM -3% | [11]; at 3.7 µM 4% | [11]; [17] 5% | [11]; at 11.0 µM 11% | [11]; at 33.0 µM 19% | [11]; [18] 20% | [11]; at 100.0 µM 48% | [12]; at 1.2 µM -5% | [12]; at 3.7 µM -7% | [12]; at 11.0 µM -8% | [12]; at 33.0 µM -6% | [12]; at 100.0 µM 18% | [13]; at 1.2 µM -8% | [13]; at 3.7 µM -6% | [13]; at 11.0 µM -6% | [13]; at 33.0 µM -5% | [13]; at 100.0 µM 30% | [14]; at 1.2 µM -8% | [14]; at 3.7 µM 0% | [14]; at 11.0 µM 0% | [14]; at 33.0 µM 7% | [14]; at 100.0 µM 46% | [15]; [17] -6% | [15]; [18] 1% | [15]; at 50.0 µM 35.2% | [16]; at 1.2 µM -9% | [16]; at 3.7 µM -10% | [16]; at 11.0 µM -13% | [16]; at 33.0 µM -9% | [16]; at 100.0 µM 16%

CC(=O)N1C=Cc2c(c(C)c3c([nH]c4ccccc43)c2C)C1
inactive: [1]; at 1.2 µM 25% | [2]; at 1.2 µM -7% | [2]; at 3.7 µM 28% | [3]; at 1.2 µM 28% | [4]; at 1.2 µM 29% | [4]; at 3.7 µM 64% | [5]; at 1.2 µM 67% | [6]; at 1.2 µM -5% | [6]; at 3.7 µM 33% | [6]; [17] 12% | [7]; at 1.2 µM 7% | [7]; at 3.7 µM 32% | [8]; [17] 16% | [9]; at 1.2 µM 31% | [9]; at 3.7 µM 52% | [10]; [17] 24% | [11]; at 1.2 µM 16% | [11]; at 3.7 µM 52% | [11]; [17] 14% | [12]; at 1.2 µM 10% | [12]; at 3.7 µM 36% | [13]; at 1.2 µM 31% | [14]; at 1.2 µM -7% | [14]; at 3.7 µM 32% | [15]; [17] 44% | [16]; at 1.2 µM 23% | [16]; at 3.7 µM 44%
active: [1]; at 3.7 µM 88% | [1]; at 11.0 µM 95% | [1]; at 33.0 µM 96% | [1]; at 100.0 µM 97% | [2]; at 11.0 µM 82% | [2]; at 33.0 µM 90% | [2]; at 100.0 µM 92% | [3]; at 3.7 µM 74% | [3]; at 11.0 µM 94% | [3]; at 33.0 µM 97% | [3]; at 100.0 µM 96% | [4]; at 11.0 µM 91% | [4]; at 33.0 µM 96% | [4]; at 100.0 µM 95% | [5]; at 3.7 µM 91% | [5]; [17] 82% | [5]; at 11.0 µM 95% | [5]; at 33.0 µM 96% | [5]; [18] 91% | [5]; at 50.0 µM 87.2% | [5]; at 100.0 µM 95% | [6]; at 11.0 µM 81% | [6]; at 33.0 µM 91% | [6]; [18] 84% | [6]; at 50.0 µM 87.3% | [6]; at 100.0 µM 93% | [7]; at 11.0 µM 79% | [7]; at 33.0 µM 90% | [7]; at 100.0 µM 94% | [8]; [18] 91% | [8]; at 50.0 µM 88% | [9]; at 11.0 µM 91% | [9]; at 33.0 µM 95% | [9]; at 100.0 µM 95% | [10]; [18] 86% | [10]; at 50.0 µM 79.8% | [11]; at 11.0 µM 90% | [11]; at 33.0 µM 95% | [11]; [18] 86% | [11]; at 50.0 µM 85.3% | [11]; at 100.0 µM 96% | [12]; at 11.0 µM 81% | [12]; at 33.0 µM 90% | [12]; at 100.0 µM 92% | [13]; at 3.7 µM 71% | [13]; at 11.0 µM 90% | [13]; at 33.0 µM 96% | [13]; at 100.0 µM 95% | [14]; at 11.0 µM 86% | [14]; at 33.0 µM 95% | [14]; at 100.0 µM 95% | [15]; [18] 95% | [15]; at 50.0 µM 88.8% | [16]; at 11.0 µM 91% | [16]; at 33.0 µM 96% | [16]; at 100.0 µM 96%

Source: PubChem BioAssay (NCI)
